Our source for the growth values is PubChem BioAssay (NCI).

This is part of a sample that, as a whole, favours compounds with a hit. Of some 83,000 tested, about 20% had one in any assay.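 How to read the values: 0–100, growth inhibition (40 = 60% inhibited); 0, no net growth; -100 to 0, cell death (-40 = 40% of starting cells died; -100 = all dead).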 Values without a mark were called inactive. Calls of active or inactive are those of the source. How the source made its calls: active means growth percent below 10; inactive means the rest.

Common to all, as to assay: NCI-60 one-dose screen, 48 h (100 = growth as untreated, 0 = no growth, -100 = all killed)
Holding throughout (settings): 10 µM unless noted

For experiment [1], the system named is RPMI-8226 leukemia.
Experiment [2] relates to OVCAR-8 ovarian.
The subject of experiment [3] is OVCAR-4 ovarian.
Experiment [4] relates to SK-OV-3 ovarian.
The subject of experiment [5] is IGROV1 ovarian.
The subject of experiment [6] is OVCAR-3 ovarian.
Experiment [7] has as its system HS 578T breast.
Experiment [8] deals with NCI/ADR-RES ovarian.
The subject of experiment [9] is T-47D breast.
For experiment [10], the system named is OVCAR-5 ovarian.

Take `COc1ccc2nc(-c3ccc(Cl)cc3)cc(-c3nnc(SCC(=O)Nc4ccc(/C(C)=N\O)cc4)o3)c2c1`: the growth in experiment [1] was 18.4%; in experiment [2] it was 0.357% (active); in experiment [3], -56.1% (active); in [4], 87.5%; in [5], 60.2%; in [6] it was 36.8%. In addition, the growth in experiment [7] is 64.8%; in experiment [8], 1.11% (active); in experiment [9], 41.7%.
For `CC(C)(C)c1ccc(O)c(Cc2cc(C(C)(C)C)ccc2O)c1`, the growth was 47.7% in experiment [1]; 90.3% in experiment [2]; 95.6% in [3]; 102% in experiment [4]; 101% in experiment [5]; 103% in [6]. Moreover, the growth in [7] was 93.3%; in [8], 100%; in experiment [9], 78.6%.
With `O=C1NCc2ccc3c(-c4cccc(Cl)c4)c[nH]c3c21`, the growth in [1] was 25.8%; in [2] it was 25.4%; in experiment [3] it was 53.6%; in experiment [4], 10.9%; in [5], 32.2%; in experiment [6] it was -5.67% (active). The results for the growth in [7], in experiment [8] and in experiment [9] were 31.3%, 6.99% (active) and 39%, respectively.
With `Cc1cc(O)cc(O)c1N=NC1=NCCS1`, the growth is 106% in experiment [1]; 101% in experiment [2]; 102% in experiment [3]; 97.2% in experiment [4]; 104% in experiment [5]; 104% in experiment [6]. The results for the growth in [7], in [8] and in experiment [9] were 116%, 103% and 92.5%, respectively.
Turning to `C#C[C@@]1(O)[C@@H](CO)O[C@@H](n2cc(Cl)c3c(N)ncnc32)[C@@H]1O`, the growth in experiment [1] was -5.63% (active); in experiment [2], -23% (active); in [3] it was -4.32% (active); in experiment [4] it was -10.3% (active); in experiment [5], -17.5% (active); in [6], -10.1% (active). Besides, the growth was 5.45% (active) in experiment [7], -1.89% (active) in experiment [8] and -12.9% (active) in experiment [9].
For `O=C(Nc1cc(Br)ccn1)c1cc2cc(Nc3nc(-c4ccccc4)nc4ccccc34)ccc2oc1=O`, the growth in [1] is 108%; in experiment [2] it was 103%; in experiment [3], 111%; in experiment [4] it was 103%; in experiment [5] it was 115%; in [6] it was 113%. Also, the values for the growth in experiment [7], in experiment [8] and in experiment [9] were 107%, 113% and 98.3%, respectively.
With `Cc1ccn2c3c(c(C(=O)O)c2c1)C(=O)c1ccccc1C3=O`, the growth is 90.6% in experiment [1]; 80.1% in [2]; 69.9% in experiment [3]; 98.3% in experiment [4]; 81.3% in [5]; 45.6% in [6]. In addition, the growth in experiment [7] is 43.7%; in [8], 85.2%; in experiment [9], 90.7%.
Regarding `Cc1cc(Cl)cc(CN(Cc2ccccc2)Cc2c(O)ccc3ccccc23)c1O`, the growth was 98.5% in [2]; 116% in experiment [10]; 105% in experiment [3]; 97.2% in experiment [4]; 94.7% in experiment [5]; 91.7% in [6]. Moreover, the growth in [7] is 102%; in experiment [8], 96.5%; in experiment [9] it was 89.5%.
